SMILES strings stand for the structures. Inconclusive results are not listed. A call without a number means that no potency is given here. Calls of active or inactive are those of the source. Calls come from the whole dose curve; as a rule, active = well fitted inhibition curve with a large enough effect; inconclusive = small, poorly fitted or top-dose-only effect; inactive = flat fitted curve, though single readings scatter.
Potency is the fitted concentration of half-maximal effect.

This assay can be described thus: qHTS to identify inhibitors of the type 1 interferon - major histocompatibility complex class I in skeletal muscle: primary screen against the NCATS LOPAC collection (AID 1347405).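 Note: lytic HiBiT luminescence reporting HLA-B protein level.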 As to conditions: iHSKM muscle cells, IFN-b-induced MHC-I HiBiT luminescence, 24 h; series mostly up to 45.9 µM. The source says:
Assay Submitter (PI): Travis B. Kinder Ph.D. & James Inglese Ph.D.
Assay Development and Screening Technology Laboratory (ADST)
National Center for Advancing Translational Sciences (NCATS), Rockville, MD
National Institute of Health (NIH), Bethesda, Maryland
Idiopathic inflammatory myopathies, collectively referred to as myositis, are a group of rare autoimmune diseases characterized by skeletal muscle inflammation, weakness, and usually accompanied by systemic pathologies of the skin, lungs, or vasculature. Current immunosuppressive therapies and glucocorticoids are often not curative and are accompanied by harsh side effects, especially in children with juvenile myositis. We initiated a drug repurposing and development program to identify more targeted, less toxic therapeutics to treat myositis. Although its cause is not known, muscle from a subset of patients have an abundance of the inflammatory type 1 interferon (IFN) and a down-stream product major histocompatibility complex class I (MHC class I), which are both thought to contribute to damage and weakness. We conducted quantitative high throughput screening on 6,576 compounds (4,679 unique) through a series of cell-based assays to identify those that inhibit the IFN-stimulated expression of MHC class I in muscle precursor cells (myoblasts). The compound identification and evaluation strategy utilized a primary screen with reporter-tagged MHC class I in genome-engineered myoblasts, ATP content counter screen for viability, HLA-ABC immunofluorescence secondary screen, and HLA-B RT-qPCR tertiary screen.
The primary screen utilized CRISPR/Cas9 genome-engineering of immortalized human myoblasts, C25cl48, where a pro-luminescent reporter HiBit was fused to the C-terminus of endogenous MHC class I allele HLA-B*08:01 (HLA-B HiBit myoblasts). HiBit is an 11 amino acid fragment of NanoLuc luminescent reporter (Promega Corporation), and when complexed to the larger LgBit fragment, the reconstituted enzyme produces light in the presence of furimazine substrate (Schwinn et al., 2018). Briefly, HLA-B HiBit myoblasts were plated into 1536-well plates, treated with 4.0 ng/ml human IFN-beta and 1,280 compounds from the Library of Pharmacologically Active Compounds 1280 library (LOPAC1280, Sigma Aldrich) in a 7-point, 1:4.3 titration with a high final concentration of 46 uM. After 24 hrs of treatment, cells were assayed by Nano-Glo HiBiT Lytic Detection System (Promega) and luminescence measured by a ViewLux 1430 Ultra HTS (Perkin Elmer).
Schwinn MK, Machleidt T, Zimmerman K, Eggers CT, Dixon AS, Hurst R, Hall MP, Encell LP, Binkowski BF, Wood K V. 2018. CRISPR-Mediated Tagging of Endogenous Proteins with a Luminescent Peptide. ACS Chem Biol 13:467-474. doi:10.1021/acschembio.7b00549
PROTOCOL TABLE (as described by Inglese et al., 2007)
SEQUENCE No. (e.g., 1, 2, 3, etc.); […] (e.g., Cells, Incubation, Reagent, etc.); VALUE; DESCRIPTION
1a; Cells; 5 uL; Use a Multidrop Combi (Thermo Scientific) to seed 350 cells/well into nine Greiner 1536 well white/solid bottom, high base, TC plates in 5 ul/well of iHSKM growth medium (GM) without dexamethasone into columns 1+2. Add metal lids with gas-exchange holes
1b; Cells; 5 uL; Use a Multidrop Combi (Thermo Scientific) to seed 350 cells/well into nine Greiner 1536 well white/solid bottom, high base, TC plates in 5 ul/well of iHSKM GM without dexamethasone + 4 ng/ml IFN-b into columns 3 - 48. Add metal lids with gas-exchange holes
2; Incubate; 1 hr; Incubate at 37 C, 5% CO2, 95% RH
3; Compounds; 23 nl; Use Pin Tool (Wako) to transfer DMSO control, ruxolitinib IFN-b inhibitor control [High Concentration = 80 uM final, 16-pt, 1:2 in duplicate], and library compounds in DMSO
4; Incubate; 24 hrs; Incubate at 37 C, 5% CO2, 95% RH
5; Dispense; 2.5 ul; Use BioRAPTR FRD (Beckman Coulter) to add HiBit lytic reagent
6; Incubate; 10 min; Incubate in the dark at ambient temperature for lysis
[…]
On to `C#CCn1c(=O)c2c(ncn2C)n(C)c1=O`, for which the Potency result is “inactive”.

In the case of `CC(C)NC[C@H](O)COc1ccc(CC(N)=O)cc1`, the Potency entry is “inactive”.

Regarding `COc1ccc(C(=O)NCc2cccnc2)cc1C(=O)NCc1cccnc1`, the Potency result is “inactive”.

Turning to `O=C(O)c1cccnc1C(=O)O`, the Potency result is “inactive”.

As to `Cn1cc(C(=O)OCC2CCN(CCNS(C)(=O)=O)CC2)c2ccccc21`, the Potency result was “inactive”.

As for `NC1(C(=O)O)CCc2cc(C(=O)O)ccc21` (stereo not given), the Potency entry was “inactive”.

As for `O=C(O)C1=CCCNC1`, the Potency result is “inactive”.

With `COc1cc(/C=C(\C#N)C(=O)c2ccc(O)c(O)c2)cc(I)c1O`, the Potency result is “inactive”.

With `CC1CCN=C(N)S1` (stereo not given), the Potency entry is “inactive”.

Consider `N=C(N)c1ccccc1`, for which the Potency entry was “inactive”.

As for `COc1ccc2c(c1)c(CC(=O)O)c(C)n2Cc1ccc(Cl)cc1`, the Potency result was “inactive”.

Regarding `CCCn1c(=O)c2c(ncn2C)n(CCC)c1=O`, the Potency entry was “inactive”.

In the case of `C=C(C)C1CC=C(C(=O)O)CC1` (stereo not given), the Potency result is “inactive”.

On to `O=C(c1ccc2c(c1)OCCO2)N1CCCCC1`, for which the Potency entry was “inactive”.

`CC(N)=NCCCC[C@@H](N)C(=O)O`: the Potency result is “inactive”.

For `N#CC(C#N)=C(N)/C(C#N)=C/c1ccc(O)cc1`, the Potency entry was “inactive”.

For the molecule `CCCCCCCCCC[Si](C)(C)CCC(=O)NC(Cc1ccc(C)cc1)c1ccccc1` (stereo not given), the Potency entry was “inactive”.

Turning to `Cc1cc(Cn2cnc3c2C[C@@H](C(=O)O)N(C(=O)C(c2ccccc2)c2ccccc2)C3)ccc1N`, the Potency entry is “inactive”.

For `CCCCCCC(=O)OC1CC(C)(C)NC(C)(C)C1`, the Potency entry was “inactive”.

As to `C=C1C(=O)O[C@@H]2[C@H]3O[C@]3(C)CCC=C(C)CC[C@@H]12`, the Potency was 14.1 µM (active).

With `CCCCCCN(CCCCCC)C(=O)Cc1c(-c2ccc(F)cc2)[nH]c2ccccc12`, the Potency result was “inactive”.

As to `Cn1c(=O)[nH]c2ncn(C)c2c1=O`, the Potency entry was “inactive”.

Consider `Cn1c(=O)c2[nH]c(C3CCCC3)nc2n(C)c1=O`, for which the Potency entry was “inactive”.

Regarding `Cc1cc2c(cc1Cl)N(C(=O)Nc1ccnc3ccccc13)CC2`, the Potency entry is “inactive”.

For `C=CCN1CCc2cc(O)c(O)cc2C(c2ccccc2)C1` (stereo not given), the Potency entry is “inactive”.

Consider `Nc1ccc(CCNc2ncnc3c2ncn3C2OC(CO)C(O)C2O)cc1` (stereo not given), for which the Potency entry is “inactive”.

With `CC[C@H](NC(=O)c1c(C)c(-c2ccccc2)nc2ccccc12)c1ccccc1`, the Potency result was “inactive”.

As for `CCN(c1nc(N)c(C(=O)N=C(N)N)nc1Cl)C(C)C`, the Potency result is “inactive”.

`[Li+]`: the Potency result was “inactive”.

`Brc1c(Br)c(Br)c2[nH]cnc2c1Br`: the Potency is 12.6 µM (active).

As to `O=C1Cc2c([nH]c3ccc(Br)cc23)-c2ccccc2N1`, the Potency was 12.6 µM (active).

As for `NCC(O)c1ccc(O)c(O)c1` (stereo not given), the Potency result was “inactive”.

With `NC(Cc1cccc(-c2ccccc2CP(=O)(O)O)c1)C(=O)O` (stereo not given), the Potency entry is “inactive”.

Take `CNC(=O)c1cc2c(cn1)[nH]c1ccccc12`: the Potency result was “inactive”.

Regarding `CSc1nc(N)c2ncn([C@@H]3O[C@H](COP(=O)(O)OP(=O)(O)O)C(O)[C@H]3O)c2n1` (stereo not given in full), the Potency result was “inactive”.

Take `COc1ccc(-c2ccc(N)[n+](CCCC(=O)O)n2)cc1`: the Potency result was “inactive”.

`CC(=O)N[C@@H](Cc1c[nH]c2ccccc12)C(=O)OCc1cc(C(F)(F)F)cc(C(F)(F)F)c1`: the Potency entry is “inactive”.

For `CCCN(CCc1ccccc1)C1CCc2c(O)cccc2C1` (stereo not given), the Potency entry was “inactive”.

For the molecule `N[C@@H](Cc1ccc(F)cc1)C(=O)O`, the Potency result is “inactive”.

`c1ccc2c(c1)CC(N1CCN(c3cccc4c3OCCO4)CC1)C2`: the Potency result is “inactive”.

The record behind these values is PubChem BioAssay (NCATS).
